# Compound activity: PubChem BioAssay, several laboratories
# Shown are actives, neighbours in structure and some others; about 1.9% of the full set was active somewhere.
# Efa HMGR inh = E. faecalis class II HMG-CoA reductase inhibition; 190,000 tested, 0.41% active; purified E. faecalis HMGR, NADPH absorbance 340 nm kinetic; inhibition, % at 10 µM;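 active means inhibition above a set limit, the median over all tested compounds plus 3 SD, cut at about 9.5% in these data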;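 further: enzyme runs in reverse so mevalonate oxidation gives rising NADPH absorbance; 0% = complete reaction with DMSO and 100% = background rate lacking mevalonate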
# PGE2 EP2 inh = blocks the human prostaglandin E2 receptor EP2 | C6 glioma cells expressing human EP2, cAMP TR-FRET; cells stimulated with saturating PGE2 | inhibition, % at 25 µM | 260,000 tested, 0.52% active;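 active means percent inhibition above 40 after rounding to a whole number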;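 further: rat C6 glioma host cells with rolipram phosphodiesterase inhibitor present; the protocol text gives 20 µM as final concentration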
# Target sequence (P43116 whole entry, looked up): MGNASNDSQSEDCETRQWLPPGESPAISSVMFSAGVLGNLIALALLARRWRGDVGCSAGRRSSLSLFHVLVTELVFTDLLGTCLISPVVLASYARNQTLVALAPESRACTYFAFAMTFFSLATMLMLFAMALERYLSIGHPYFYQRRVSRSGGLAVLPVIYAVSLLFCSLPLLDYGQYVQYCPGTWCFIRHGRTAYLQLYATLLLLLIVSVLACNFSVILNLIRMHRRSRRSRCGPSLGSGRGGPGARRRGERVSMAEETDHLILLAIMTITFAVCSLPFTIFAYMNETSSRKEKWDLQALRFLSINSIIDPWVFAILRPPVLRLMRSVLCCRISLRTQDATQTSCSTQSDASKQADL
# m-calpain inh = inhibitors of pig calpain II. purified calpain II, fluorogenic peptide substrate, 30 min. inhibition, % at 16 µM. 220,000 tested, 0.37% active. AID 1236;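 active means inhibition above about 50%, limit read from the data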
# EP2 mod = modulates human prostaglandin E2 receptor EP2 signaling. induction, % at 25 µM. AID 940. 260,000 tested, 0.83% active. EP2-expressing cells, cAMP HTRF FRET, PGE2 co-stimulation. P43116;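 active means compounds whose cAMP rise, as percent of the full-agonist control response, exceeds 60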;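 further: rat C6 glioma line stably carrying human EP2 under a CMV promoter; the protocol text gives 20 µM as final concentration; 100% = response of wells given 1 µM PGE2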
# Furin inhibitor = inhibitors of human furin; P09958; purified furin, fluorogenic substrate cleavage; AID 463115; 220,000 tested, 0.061% active; inhibition, % at 20 µM or 30 µM; in the data active means inhibition above about 25%
# * = called active by the depositor; · = no result shown; ! = a repeat was not active.
SMILES,Efa HMGR inh,PGE2 EP2 inh,m-calpain inh,EP2 mod,Furin inhibitor
Cc1ccc(C(=O)N/N=C/C=C/c2ccccc2)o1,11*,4,21,-10,13
CCCC(NC(=O)c1cnc(SC)nc1)c1ccc2c(c1)OCCO2 (stereo not drawn),·,6,·,-73,·
CN(C)CCN1CCN(CC2(c3ccc(Cl)cc3)CC2)CC1,·,12,·,-16,·
Nc1nc2c(ncn2[C@@H]2CC[C@@H](CO)O2)c(=O)n1C(=O)c1ccccc1,·,57*,·,-4,·
Nc1ncnc2c1nc(Br)n2C1OC2COP(=O)(O)O[C@@H]2C1O (stereo partly drawn),·,2,·,93*,·
N#CC[N+]1(Cc2ccccn2)CCCC1,·,42*,·,8,·
O=[N+]([O-])c1c(NCCO)cc(N2CCCCC2)c2nonc12,-3,18,-1,20,-3
S=C(NCc1ccc(Cl)cc1)NC1CCN(Cc2ccccc2)CC1,2,5,54*,-26,-16
CC1CCCCN1Cc1ccccc1C#N (stereo not drawn),·,9,·,9,·
O=c1[nH]c2ccc(S(=O)(=O)NCC3(N4CCOCC4)CCCCC3)cc2[nH]1,·,7,·,-31,·
Cc1cc(C)cc(NS(=O)(=O)c2ccc(NC(=S)NC(=O)c3cccs3)cc2)c1,-4,42*,-27,-87,0
Cc1cc(C)c2c(=O)n(CC(=O)Nc3ccc(Cl)cc3)sc2n1,·,98*,-16,-79,-13
O=C1CCCC(O)=C1C(C#Cc1ccccc1)C1=C(O)CCCC1=O,0,43*,-13,-39,-13
Cc1cc2ccccc2n2c(=O)n(CC(C)NC(=O)C3CCCO3)nc12 (stereo not drawn),·,10,·,19,·
O=C1c2ccsc2SCCN1Cc1cccc(Cl)c1,-2,10,22,61*,-13
CCN(CC)CC[n+]1ccc2c(C)c3[nH]c4ccc(O)cc4c3c(C)c2c1,·,44*,·,7,·
COc1ccc2c(c1)N(CC[C@H]1CCCCN1C)c1ccccc1S2,·,41*,·,-55,·
Cc1nnc(NC(=O)COc2ccccc2C(C)(C)C)s1,·,6,·,19,·
N#Cc1cn(Cc2ccccc2)c2ccccc12,-1,6,-25,63*,-11
COc1ccc(CCNC(=O)c2ccc(N3CCCC3=O)cc2)cc1OC,-7,10,11,6,26*
CCOC(=O)c1ccc(NC(=O)CSc2nc3cc4c(cc3cc2C#N)OCCO4)cc1,·,15,·,83*,·
C=C/C=C(\C=C/C)C1(C(N)=O)CCOCC1,·,7,·,-10,·
CCN(CC)C(=S)NCCc1ccccc1,12*,14,-6,-13,-15
N#Cc1cc2cc3c(cc2nc1SCC(=O)NCc1ccccc1)OCCO3,·,43*,·,48,·
O=C(CN1C(=O)[C@H]2CCCN2C(=O)c2ccccc21)Nc1ccc2c(c1)OCCO2,·,6,·,17,·
SMILES,Efa HMGR inh,PGE2 EP2 inh,m-calpain inh,EP2 mod,Furin inhibitor
COC(=O)Cc1cc(=O)n2[nH]cnc2n1,30*,12,2,14,1
COc1ccc(Cn2nnnc2CN(Cc2cccs2)Cc2cc3cc(C)ccc3[nH]c2=O)cc1,·,7,·,-36,·
CCc1nnc(NC(=O)CSc2nc3cc(C)c(C)cc3cc2CC)s1,·,20,·,69*,·
CCOC(=O)c1c(C)[nH]sc1=S,-3,·,8,64*,-1
CCn1nnc(NC(=O)COc2ccc(Br)cc2)n1,·,6,·,-22,·
COc1ccc(S(=O)(=O)N2CCC(C(=O)N3CCC(C)CC3)CC2)cc1,·,12,·,-44,·
CC(C)(C)c1ccc(S(=O)(=O)/C=C/C#N)cc1,·,97*,·,-20,·
COCC(=O)N(C)c1nnc(-c2cnccn2)s1,-3,8,-4,12,-2
COc1cc(C2NC(=O)C(=O)/C2=C(\O)c2ccc(OC)c(OC)c2)ccc1O (stereo not drawn),·,6,·,-5,·
CCC1=NN2C(=N)/C(=C/c3cc(OC)c(OC)c(OC)c3)C(=O)N=C2S1,·,13,·,-29,·
COc1ccc(NC(=O)Cn2cnc3c2c(=O)n(C)c(=O)n3C)cc1Cl,·,7,·,-19,·
Nc1cc(S(=O)(=O)N2CCCCC2)ccc1Oc1ccccc1,2,10,51*,15,-29
O=C(Nc1ccc(F)cc1F)NC1CC2CCCC(C1)N2Cc1ccco1 (stereo not drawn),·,6,·,-65,·
